Hits are enriched below; roughly 19% of the tested compounds scored in any of these assays.
DT40 TDP1 CPT: qHTS for Inhibitors of human tyrosyl-DNA phosphodiesterase 1 (TDP1): qHTS in cells in presence of CPT | chicken DT40 Tdp1-/-;hTDP1 cells + 20 nM CPT, ATP luminescence, 48 h | Potency, µM (titrated, usually from 46.2 µM), for inactives: at the top dose activity change, negative = growth inhibition, most hits filed as inhibitors | 420,000 tested, 12% active | AID 686979, 2013; further: potency means the concentration at half of the fitted maximal effect; on the % scale 0 is the no-effect control and ±100 the full control effect; nearly all actives have a fitted effect of over 55% in size
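Chicken DT40 Tdp1-/- cells stably complemented with human TDP1 were seeded at 400 cells/well in medium containing 20 nM camptothecin, exposed to pin-transferred compounds, and grown at 37 °C for at least 48 hr. Viability was read as ATP luminescence.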
IL-1B inflam inh: qHTS for Inhibitors of Inflammasome Signaling: IL-1-beta AlphaLISA Primary Screen | THP-1 LPS/ATP IL-1B secretion, AlphaLISA, 16 h; hits give low values | activity change, % at 57.5 µM | 360,000 tested, 4.7% active; in the data active means activity change below about -50%; inconclusive means mostly about -30% to -49%; further: on the % scale 0 is the no-effect control and ±100 the full control effect
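THP-1 cells pretreated 1 hr with compounds (up to 57.5 uM final), then stimulated with LPS (250 ng/mL final) plus ATP (1.25 mM final); secreted IL-1B measured by AlphaLISA after 16 hr, decreased signal indicating inhibition.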
S-ASM inh: Inhibitors of Secretory Acid Sphingomyelinase (S-ASM): qHTS. Sphingomyelin phosphodiesterase (Homo sapiens), P17405. placental ASM, HMU-PC fluorogenic substrate, 60 min. Potency, µM (top dose mostly 57.5 µM), for inactives: top-dose activity change, negative = inhibition, usual class: inhibitors. 340,000 tested, 0.006% active; further: potency means the concentration at half of the fitted maximal effect
Target sequence (P17405 47-631 limits assumed): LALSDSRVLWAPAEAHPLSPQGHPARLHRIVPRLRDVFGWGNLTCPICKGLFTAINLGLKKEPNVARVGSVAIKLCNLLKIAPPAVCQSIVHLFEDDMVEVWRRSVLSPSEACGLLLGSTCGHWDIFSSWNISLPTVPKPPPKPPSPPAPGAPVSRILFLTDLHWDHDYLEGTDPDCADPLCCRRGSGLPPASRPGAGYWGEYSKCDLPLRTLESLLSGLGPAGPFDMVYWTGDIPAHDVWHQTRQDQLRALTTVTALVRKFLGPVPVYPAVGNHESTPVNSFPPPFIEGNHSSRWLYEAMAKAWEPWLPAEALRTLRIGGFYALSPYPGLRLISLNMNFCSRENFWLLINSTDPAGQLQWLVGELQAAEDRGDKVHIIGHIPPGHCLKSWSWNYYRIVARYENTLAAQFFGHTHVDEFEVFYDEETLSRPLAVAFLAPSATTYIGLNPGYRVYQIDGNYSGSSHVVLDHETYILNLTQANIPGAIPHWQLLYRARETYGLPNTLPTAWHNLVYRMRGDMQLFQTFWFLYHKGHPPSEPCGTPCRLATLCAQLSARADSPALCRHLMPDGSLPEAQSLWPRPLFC
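Steps: dispense placental human ASM, pin compound, wait 10 min at room temperature, add HMU-PC0 substrate at 9 uM final, incubate 60 min at 37 °C, add stop solution raising pH to 10, read fluorescence.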
HepG2 tox: qHTS for Inhibitors of TGF-b: Cytotox Counterscreen; HepG2 CAGA-GFP viability, ATP luminescence, 18 h; Potency, µM (top dose mostly 46.1 µM), for the others: at the top dose activity change, negative = cytotoxicity, actives largely listed as cytotoxic; 410,000 tested, 0.76% active; AID 588856, 2011; further: potency means the concentration at half of the fitted maximal effect
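CellTiter-Glo luminescence gave cytotoxicity after 18 hours at 37 degrees C. The cells were HepG2 CAGA-GFP in 1% FBS DMEM, stimulated with 500 pg/mL TGF-beta after compound addition. %Activity was normalised to no-cell wells (complete cell-killing) and DMSO (no toxicity), and curves were fitted and classified.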
DT40 TDP1 no CPT: qHTS for Inhibitors of human tyrosyl-DNA phosphodiesterase 1 (TDP1): qHTS in cells in absence of CPT; AID 686978, 2013; DT40 Tdp1-/- hTDP1 cells, no CPT, ATP luminescence, 48 h; 420,000 tested, 15% active; Potency, µM (doses to about 46.2 µM), without a hit: top-dose activity change, negative = growth inhibition, usual class: inhibitors; further: potency means the concentration at half of the fitted maximal effect; on the % scale 0 is the no-effect control and ±100 the full control effect; nearly all actives have a fitted effect of over 55% in size
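Cells were dispensed at 400 per well, compounds added by pin tool, plates incubated ≥48 hr at 37 °C, then CellTiter-Glo added for 30 min at room temperature before luminescence reading. Line: DT40 Tdp1-/- complemented with hTDP1; camptothecin omitted.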
TGFb SMAD3 inh: qHTS for Inhibitors of TGF-b; HepG2 CAGA-GFP TGF-b/SMAD3 reporter, GFP fluorescence, 18 h; TGF-beta stimulated, 500 pg/mL final; Potency, µM (titrated, usually from 46.1 µM), without a hit: at the highest dose activity, negative = inhibition, hits mostly inhibitors; 410,000 tested, 1.2% active; AID 588855, 2011; further: potency means the concentration at half of the fitted maximal effect; on the % scale 0 is the no-effect control and ±100 the full control effect; nearly all actives have a fitted effect of over 65% in size
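HEPG2 CAGA-GFP reporter cells (1000/well, DMEM with 1% FBS) received compounds, then recombinant TGF-beta at 500 pg/mL final for 18 hours at 37 degrees C. Per-cell GFP summed per well was normalised to unstimulated and stimulated DMSO controls before curve fitting.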
The depositor's hits bear a star; i = inactive; ? = inconclusive; . = not tested or not shown; [ ] = remark or other dose. Unless noted, the call rests on the fitted dose curve; in most records, active means well fitted curve in the direction sought with a large enough effect; inconclusive means small, poorly fitted or top-dose-only effect, or another doubt; inactive means no such curve, though single readings can be large; an effect the other way counts as inactive or inconclusive.

SMILES	DT40 TDP1 CPT	IL-1B inflam inh	S-ASM inh	HepG2 tox	DT40 TDP1 no CPT	TGFb SMAD3 inh
CS(=O)(=O)c1nc(S(=O)(=O)c2ccc(Cl)cc2)c(N2CCCCC2)s1	?	-63*	-1%	2%	-22%	2%
CCN(Cc1ccccc1)C(c1cccc(C#N)c1)c1nnnn1C(C)(C)C (stereo not given)	?	1	0%	-45%	23µM*	-23%
CNC(=O)C(=O)NCCN1CCN(C(=O)c2ccc([N+](=O)[O-])cc2)CC1	-3%	2	4%	32%	0%	25%
CC(=O)N1c2c(cc(Br)cc2S(=O)(=O)N2CCN(c3ccccc3)CC2)CC1C (stereo not given)	23µM*	.	.	-8%	16µM*	?
CCC(C)(C)C1CCC(NC(=O)c2ccc(S(=O)(=O)N3CCOCC3)cc2)CC1 (stereo not given)	15µM*	-2	-10%	-9%	23µM*	-8%
CS(=O)(=O)N(Cc1ccccc1)c1ccc(C(=O)Nc2cccc(Cl)c2)cc1	?	.	.	11µM*	15µM*	16µM*
CC(NC(=O)C12CC3CC(CC(C3)C1)C2)C(=O)N/N=C/C1=C(N2CCOCC2)C(=C\c2cccc([N+](=O)[O-])c2)/CC1 (stereo not given)	?	-27	-9%	-19%	12µM*	-22%
O=C(/C=C/c1ccc(Cl)cc1)OCC(=O)c1ccc[nH]1	-1%	6	6%	15%	3%	39%
Cc1cccc(OCC(=O)Nc2ccc(Cl)c(-c3nc4ncccc4o3)c2)c1C	18µM*	.	.	-15%	16µM*	-4%
O=C(Cn1cnc2ccccc2c1=O)NCCC(=O)Nc1ccccc1C(F)(F)F	16%	17	16%	-14%	-8%	2%
O=C(Cc1cccc2ccccc12)Nc1ccccc1	23µM*	-7	0%	-17%	?	15%
COc1ccc(OC)c(S(=O)(=O)N2CCC(C(=O)N3CCCCCC3)CC2)c1	2%	-9	12%	-9%	-12%	-1%
Fc1ccc(Nc2nc(-c3cccc(Cl)c3)c3c(n2)-c2ccccc2OC3)c(F)c1	-17%	.	.	-11%	-27%	10%
Cc1cnc(C(=O)OC(C)C(=O)Nc2ccc(Oc3ccccc3)cc2)cn1 (stereo not given)	-13%	-5	-2%	-15%	1%	-3%
CCOC(=O)c1[nH]c2c(c1Cc1ccccc1OC)C(=O)CC(c1ccccc1)C2 (stereo not given)	?	.	.	-7%	?	0%
C[C@@H]1CN([C@H](C)CO)C(=O)c2cc(NC(=O)Nc3cccc4ccccc34)ccc2O[C@H]1CN(C)Cc1ccc(C(F)(F)F)cc1	10µM*	15	-20%	-22%	8.2µM*	?
Cc1oc2ccc(O)cc2c1C(=O)c1ccc(Cl)cc1	-22%	11	-7%	-35%	?	-10%
S=C(NCc1ccco1)N1CCN(C/C=C/c2ccccc2)CC1	-27%	6	4%	-19%	?	-30%
N#C/C(=C\c1ccc(O)c(O)c1)C(=O)N1CCc2ccccc21	?	8	-11%	-40%	21µM*	-14%
Cc1cc(C)c(OCCN2CCCC2)c(Cl)c1	-3%	-6	0%	2%	-23%	-8%
CC(=O)Nc1ccc(S(=O)(=O)NC2CCCCCC2)cc1	?	3	-2%	-11%	?	1%
Cc1cc(C)n(-c2nc(SCCN3CCOCC3)c3c4c(sc3n2)CCCC4)n1	-32%	23	-4%	-16%	21µM*	-14%
O=c1c2ccccc2oc2ccc(NCCCn3ccnc3)cc12	?	-58*	-1%	-2%	?	-6%
CCOC(=O)c1[nH]c2ccc(OC)cc2c1NC(=O)CN1CCc2ccccc2C1	26µM*	?	134%	-35%	16µM*	4%
O=C(N/N=C/c1cc(O)ccc1Br)c1cccnc1	5.8µM*	175	0%	-49%	2.9µM*	-27%
SMILES	DT40 TDP1 CPT	IL-1B inflam inh	S-ASM inh	HepG2 tox	DT40 TDP1 no CPT	TGFb SMAD3 inh
CCN(Cc1ccccc1)S(=O)(=O)c1ccc(F)c(C(=O)Nc2ccc(C(C)C)cc2)c1	15µM*	.	.	-1%	18µM*	3%
COc1ccc(CCNC(=O)c2ccc(=O)[nH]c2)cc1OC	7%	21	3%	-3%	2%	2%
Cc1cc(C)c(COCc2cc(/C=N/O)c(C)cc2C)cc1/C=N/O	?	-83*	-10%	-61%	?	?
C/C(=N\NC(=O)c1ccc(Cl)cc1)c1ccc(Br)s1	12µM*	-28	4%	-23%	10µM*	-8%
O=C(C[n+]1ccccc1)c1ccc(I)cc1	-20%	.	.	5%	?	4%
O=C(CCc1nnc(C2(c3ccc(Cl)cc3)CCC2)o1)N1CCCC1	-18%	9	2%	-25%	-13%	-13%
CCOC(=O)c1c(NC(=O)COC(=O)c2ccc(O)cc2)sc(C(=O)NC)c1C	18µM*	14	-3%	-3%	21µM*	-17%
O=C(Cc1c(Cl)cccc1Cl)OCC(=O)N1CCN(C(=O)c2ccco2)CC1	-1%	40	1%	-3%	-3%	7%
O=C(CCCN1C(=O)c2cccc3cccc(c23)C1=O)N1CCN(c2ccccc2)CC1	?	-11	-8%	-27%	?	3%
COc1ccc(C(=O)C2CCCN(Cc3cccn3-c3ccccn3)C2)cc1F (stereo not given)	16µM*	-52*	1%	-36%	15µM*	2%
COc1cccc(C(=O)Nc2cccc(NC(=O)c3ccc(Cl)cc3Cl)c2)c1	?	.	.	-32%	?	?
N=c1c2c(-c3ccccc3)c(-c3ccccc3)oc2ncn1CCN1CCOCC1	?	?	-2%	-46%	16µM*	0%

From PubChem
